Source: PubChem BioAssay
KB-V1 cytotox – KB-V1 MDR subline cytotoxicity | KB-V1 MDR cells viability, CellTiter-Glo, 72 h | Potency, µM (titrated, usually from 46.1 µM), actives largely listed as cytotoxic | hit rate 3.4% among 400,000 | AID 1347076; further: on the % scale 0 is the no-effect control and ±100 the full control effect; nearly all actives have a fitted effect of over 60% in size
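In this primary screen, KB-V1 cells overexpressing P-gp are incubated with library compounds (lowest to highest concentration) for 72 h at 37 degrees C before a luminescent ATP viability read.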
ELG1 DNA repair – inhibitors of ELG1-dependent DNA repair in HEK293T cells. HEK293T ELG1-luciferase reporter, luminescence, 16 h; DNA damage induced by 5-fluorouridine. Potency, µM (titrated, usually from 46.1 µM), inactives show at the top dose activity change, negative = inhibition, actives largely listed as inhibitors. hit rate 2.3% among 330,000; further: on the % scale 0 is the no-effect control and ±100 the full control effect; nearly all actives have a fitted effect of over 55% in size
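DMSO vehicle served as the neutral condition. Each well held 2,000 cells given 5-fluorouridine plus compound; after 16 hr at 37 °C/5% CO2, ONE-Glo was added and luciferase measured 30 min later.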
MCF10A rerep – inducers of DNA re-replication in MCF 10A breast cells; MCF 10A DNA re-replication, Hoechst nuclear intensity, 48 h; Potency, µM (top dose mostly 46.1 µM), for inactives: top-dose activity, positive = re-replication, actives largely listed as activators; hit rate 2.9% among 350,000; further: % of control where 0% means no effect; nearly all actives have a fitted effect of over 50% in size
SW480 rerep – induces DNA re-replication in SW480 colon adenocarcinoma cells; SW480 DNA re-replication, Hoechst DNA content imaging, 48 h; Potency, µM (series often up to 46.1 µM), inactives show at the top dose re-replication activation, most hits filed as activators; hit rate 1.8% among 340,000; further: % of control where 0% means no effect; nearly all actives have a fitted effect of over 55% in size
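Quantitative HTS format with DMSO vehicle controls; 48 hr drug incubation at 37 C, then 40 min Hoechst staining and scanning imager measurement at 405 nm excitation.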
KB-3-1 tox – kills parental KB-3-1 adenocarcinoma cells; hit rate 1.4% among 400,000; KB-3-1 viability, CellTiter-Glo ATP luminescence, 72 h; Potency, µM (top dose mostly 46.1 µM), usual class: cytotoxic; further: on the % scale 0 is the no-effect control and ±100 the full control effect; nearly all actives have a fitted effect of over 60% in size
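Multi-concentration cytotoxicity screen in KB-3-1 cells grown in DMEM lacking phenol red with 10% FBS. After 72 h at 37 °C with compound, ATP-dependent luminescence was recorded.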
Active calls of the source: *; i = inactive; ? = inconclusive; . = not tested or not shown; ! = not active in a repeat; [ ] = dose if it differs, or a comment. The list is not random: actives were taken first. Their share in the collection is about 8.1%. The call rests on the fitted dose curve; in most records, active means well fitted curve in the direction sought with a large enough effect; inconclusive means small, poorly fitted or top-dose-only effect, or another doubt; inactive means no such curve, though single readings can be large; an effect the other way counts as inactive or inconclusive. Potency means the concentration at half of the fitted maximal effect.

SMILES	KB-V1 cytotox	ELG1 DNA repair	MCF10A rerep	SW480 rerep	KB-3-1 tox
CC(NCC(=O)NCCc1ccc(S(N)(=O)=O)cc1)c1ccc(F)cc1 (configuration not stated)	i	7%	-5%	26µM*	i
COc1ccccc1NS(=O)(=O)c1cc(NC(=O)CCc2nc3ccccc3c(=O)[nH]2)ccc1C	i	13µM*	7%	?	i
CC(=O)Nc1cc(-c2cccc(C(=O)NCCN(C)C)c2)cn2c(-c3ccc(C(C)=O)cc3)cnc12	i	.	.	.	?
COc1ccccc1N=Nc1ccc(O)c2ncccc12	?	?	18%	10%	i
COc1ccccc1-c1ccc2c(c1)C(C)(Cc1cc(Cl)ccc1C(F)(F)F)C(=O)N2 (configuration not stated)	21µM*	.	.	.	?
Cc1cc(C)nc(NNS(=O)(=O)c2c(F)cc(F)cc2Br)n1	i	28%	-3%	-4%	i
CCCc1noc2c1/C(=N\O)CC(c1ccccc1)C2 (configuration not stated)	i	?	?	-5%	i
CCCc1c(-c2cccc(Br)c2)ncn1Cc1ccccc1OC	18µM*	.	.	.	?
CCCOc1ccc(-c2nc(C#N)c(N3CCc4ccccc4C3)o2)cc1	16µM*	3%	17%	-1%	i
O=C(Nc1ccc2c(c1)OCO2)c1ccc(N2CCCC2)c([N+](=O)[O-])c1	23µM*	?	11%	11%	i
Cc1cc(/C=C2\Cc3ccccc3C2=O)c(C)n1-c1ccccc1	i	?	21µM*	?	i
O=C(Nc1cccc(Cl)c1)Nc1cc(S(=O)(=O)N2CCCCC2)ccc1Cl	?	?	6.5µM*	?	?
Cc1ccc(C(=O)c2c(N)c(C(=O)Nc3cccc(C(F)(F)F)c3)c3ccccn23)cc1	i	.	.	.	i
O=C(C1CCC(Cn2c(=S)[nH]c3ccccc3c2=O)CC1)N1CCOCC1 (configuration not stated)	23µM*	-23%	-1%	-7%	?
COc1ccc(CCNC(=O)c2c([S-])n(-c3ccc(C)cc3)c3cccc[n+]23)cc1	i	5%	11%	?	12µM*
O=C(NCc1ccccc1Cl)c1ccc(CS(=O)Cc2ccc(Cl)cc2)o1 (configuration not stated)	?	?	14%	-1%	i
CCO[C@H]1OC(C(N)=O)=C[C@@H](C(C)(C)C)[C@@H]1CCCO	i	.	-7%	1%	i
Cc1ccc(OCCn2c(C3CC(=O)N(Cc4ccccc4)C3)nc3ccccc32)cc1 (configuration not stated)	i	15µM*	12µM*	1%	?
Cc1nc(NC(=O)CSc2ccc(-c3nc4ccccc4[nH]3)cn2)sc1C	i	?	18µM*	5%	i
O=C(Nc1nc(-c2ccccn2)cs1)c1cccc(S(=O)(=O)N2CCOCC2)c1	i	4%	19%	0%	?
O=C(Nc1ccc2c(c1)OCO2)c1cc(-c2ccncc2)nc2ccccc12	?	-18%	18µM*	?	?
Cc1cc(C(=O)CCl)c(C)n1-c1cccc([N+](=O)[O-])c1	23µM*	4%	?	?	16µM*
COc1ccc(CNC(=O)C2CCCN(C(=O)c3cnn(-c4ccc(F)cc4)c3-n3cccc3)C2)cc1 (configuration not stated)	13µM*	.	.	.	?
CCOC(=O)CN1CCc2c(C)nc3c(-c4ccc(OC)c(OC)c4)cnn3c21	8.2µM*	-27%	?	?	i
COc1ccccc1CNS(=O)(=O)c1c(C)cc(C)cc1C	i	.	.	.	i
SMILES	KB-V1 cytotox	ELG1 DNA repair	MCF10A rerep	SW480 rerep	KB-3-1 tox
O=C(COc1ccc(Cl)cc1)NCCNc1ccc([N+](=O)[O-])cc1	i	0%	-3%	-37%	i
c1ccc(-c2nc(N3CCCCC3)nc3ccccc23)cc1	i	15%	?	?	i
COC(=O)C[C@H]1c2cc(F)ccc2S(=O)(=O)N1C1CC1	?	.	.	.	i
CCOc1ccc(C(=O)N2CCC(C(=O)c3ccc4c(c3)OCCO4)CC2)cc1	4.1µM*	?	21%	6%	i
O=C1CNCc2[nH]c3ccccc3c2N1c1ccccc1	23µM*	-1%	?	-1%	i
COC(=O)c1ccc2c(c1)C(NC(C)=O)CCc1cc(OC)c(OC)c(OC)c1-2 (configuration not stated)	0.82µM*	.	0.12µM*	0.092µM*	0.15µM*
COc1ccc(C2CC(c3ccccc3)=NN2C(=O)CN2CCN(Cc3ccccc3)CC2)cc1 (configuration not stated)	23µM*	18µM*	-1%[9.22 µM]	11%	?
CCc1nnc(NC(=O)CCC(=O)N2CCN(Cc3ccc(C)cc3C)CC2)s1	?	-2%	1%	-4%	i
O=C(O)c1ccc(COc2ccc3ccccc3c2/C=C2/NC(=O)N(Cc3ccc(F)cc3)C2=O)cc1	i	?	18µM*	?	i
COc1ccc2nc(NC(=O)C3CCCN3S(=O)(=O)c3ccc(C)cc3)sc2c1 (configuration not stated)	18µM*	23µM*	15%	5%	i
COc1cccc(NC(=O)CN(C)C(=O)c2cc(-c3cccc(Br)c3)nc3ccccc23)c1	?	?	13µM*	?	?
c1ccc(COc2ccc(OCCCCN3CCCCC3)cc2)cc1	?	?	26%	-1%	i
N#CC(C#N)=C1C=CC=CN1/C(=C\c1ccco1)C(=O)c1ccccc1	?	?	2.6µM*	?	?
CC(=O)c1ccc(S(=O)(=O)NCC(=O)N2CCN(C/C=C/c3ccccc3)CC2)cc1	18µM*	-11%	19%	4%	i
COc1cc(S(=O)(=O)N2CCN(c3ccccc3)CC2)ccc1Cl	23µM*	-22%	7%	6%	i
CC(C)N(C(=O)COC(=O)c1ccccc1C(=O)c1ccc(Cl)c([N+](=O)[O-])c1)C(C)C	i	?	?	?	i
CC(=O)c1ccc2c(c1)N(CCCN1CCC(CCO)CC1)c1ccccc1S2	?	-2%	-38%	5%	i
O=C(c1ccccc1)N1CCOC(O)(c2ccccc2)C1c1ccccc1 (configuration not stated)	?	.	14%	?	i
Cc1ccc(-c2c(C)sc(NC(=O)C3C4CCC(O4)C3C(=O)O)c2C(=O)OC(C)C)cc1 (configuration not stated)	i	0%	-10%	5%	i
O=C(c1cc(C2CC2)nn1-c1ccccc1)N1CCN(c2ncc(C(F)(F)F)cc2Cl)CC1	16µM*	6%	13µM*	-2%	i
Cc1ccc(OCc2occc2C(=O)O)cc1	?	.	-1%	-20%	i
O=C1NC(=S)S/C1=C\c1cc(Cl)ccc1Cl	?	.	?	-10%	?
